Measured values published in the supplement of paper PMC12669032.

How the values were obtained:
Assay in all cases: growth AUC relative to DMSO control (median of replicates) (fraction); higher = more growth (less inhibition), active = hit call of the paper
Settings in all cases: 20 µM; 24 h;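 active = AUC reduced over 20% with Padj below 0.05 in at least 2 of 3 replicates; inactive = otherwise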
Akkermansia muciniphila = test system: Akkermansia muciniphila
Outline: (§1)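 Three biological replicates, each grown on a separate day, were combined as a median for every value. In each, a gut bacterial monoculture in mGAM started at OD600 0.05 and grew anaerobically at 37 °C with 20 µM compound (1% DMSO), with OD600 read hourly over 24 h. Area under the growth curve was normalised against the plate median of solvent-only wells, or against row and column medians on the industrial chemical plate, after the minimum OD was set to 0.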

Bacteroides caccae = test system: Bacteroides caccae
Outline: as §1

Bacteroides clarus = test system: Bacteroides clarus
Outline: as §1

Bacteroides dorei = test system: Bacteroides dorei
Outline: as §1

Bacteroides stercoris = test system: Bacteroides stercoris
Outline: as §1

[1] = test system: Bacteroides thetaiotaomicron
Outline: as §1

Bacteroides uniformis = test system: Bacteroides uniformis
Outline: as §1

[2] = test system: Bifidobacterium longum subsp. longum
Outline: as §1

Clostridium difficile = test system: Clostridium difficile
Outline: as §1

Collinsella aerofaciens = test system: Collinsella aerofaciens
Outline: as §1

Coprococcus comes = test system: Coprococcus comes
Outline: as §1

Escherichia coli ED1a = test system: Escherichia coli ED1a
Outline: as §1

Escherichia coli IAI1 = test system: Escherichia coli IAI1
Outline: as §1

Eubacterium rectale = test system: Eubacterium rectale
Outline: as §1

[3] = test system: Fusobacterium nucleatum subsp. animalis
Outline: as §1

Lactobacillus gasseri = test system: Lactobacillus gasseri
Outline: as §1

Lactobacillus paracasei = test system: Lactobacillus paracasei
Outline: as §1

Odoribacter splanchnicus = test system: Odoribacter splanchnicus
Outline: as §1

[4] = test system: Parabacteroides distasonis
Outline: as §1

Parabacteroides merdae = test system: Parabacteroides merdae
Outline: as §1

Measured: growth AUC

CN1CSC(=S)N(C)C1
inactive: Akkermansia muciniphila 1.02 | Bacteroides caccae 1.01 | Bacteroides clarus 0.939 | Bacteroides dorei 1.03 | Bacteroides stercoris 0.942 | [1] 0.976 | Bacteroides uniformis 1.05 | [2] 1.01 | Clostridium difficile 0.976 | Collinsella aerofaciens 1.07 | Coprococcus comes 0.957 | Escherichia coli ED1a 0.991 | Escherichia coli IAI1 0.994 | Eubacterium rectale 1.06 | [3] 0.966 | Lactobacillus gasseri 1.07 | Lactobacillus paracasei 1.04 | Odoribacter splanchnicus 0.988 | [4] 0.991 | Parabacteroides merdae 0.976

N#Cc1nn(-c2c(Cl)cc(C(F)(F)F)cc2Cl)c(N)c1S(=O)C(F)(F)F (stereo not given)
active: [4] 0.714
inactive: Akkermansia muciniphila 1.07 | Bacteroides caccae 0.964 | Bacteroides clarus 0.881 | Bacteroides dorei 0.897 | Bacteroides stercoris 0.95 | [1] 0.986 | Bacteroides uniformis 0.895 | [2] 0.951 | Clostridium difficile 0.966 | Collinsella aerofaciens 1.04 | Coprococcus comes 1 | Escherichia coli ED1a 1.01 | Escherichia coli IAI1 0.981 | Eubacterium rectale 0.951 | [3] 0.974 | Lactobacillus gasseri 0.811 | Lactobacillus paracasei 0.98 | Odoribacter splanchnicus 0.93 | Parabacteroides merdae 0.87

C#CCN1CC(=O)N(COC(=O)C2C(C=C(C)C)C2(C)C)C1=O (mixture of isomers)
inactive: Akkermansia muciniphila 0.804 | Bacteroides caccae 0.949 | Bacteroides clarus 0.936 | Bacteroides dorei 0.96 | Bacteroides stercoris 0.986 | [1] 0.952 | Bacteroides uniformis 0.962 | [2] 0.949 | Clostridium difficile 0.997 | Collinsella aerofaciens 1.02 | Coprococcus comes 0.982 | Escherichia coli ED1a 0.991 | Escherichia coli IAI1 0.968 | Eubacterium rectale 0.805 | [3] 0.945 | Lactobacillus gasseri 0.994 | Lactobacillus paracasei 0.997 | Odoribacter splanchnicus 0.958 | [4] 0.996 | Parabacteroides merdae 0.927

O=C(NCCc1ncc(C(F)(F)F)cc1Cl)c1ccccc1C(F)(F)F
inactive: Akkermansia muciniphila 0.849 | Bacteroides caccae 0.978 | Bacteroides clarus 1.01 | Bacteroides dorei 1 | Bacteroides stercoris 0.951 | [1] 0.973 | Bacteroides uniformis 0.987 | [2] 0.974 | Clostridium difficile 0.996 | Collinsella aerofaciens 1 | Coprococcus comes 1 | Escherichia coli ED1a 1.01 | Escherichia coli IAI1 0.988 | Eubacterium rectale 0.964 | [3] 0.875 | Lactobacillus gasseri 0.999 | Lactobacillus paracasei 1.01 | Odoribacter splanchnicus 0.985 | [4] 0.96 | Parabacteroides merdae 0.996

CCOC(=O)C(Cl)Cc1cc(-n2nc(C)n(C(F)F)c2=O)c(F)cc1Cl (stereo not given)
inactive: Akkermansia muciniphila 0.963 | Bacteroides caccae 0.991 | Bacteroides clarus 0.927 | Bacteroides dorei 0.967 | Bacteroides stercoris 0.996 | [1] 0.926 | Bacteroides uniformis 0.936 | [2] 1.02 | Clostridium difficile 0.981 | Collinsella aerofaciens 0.972 | Coprococcus comes 0.963 | Escherichia coli ED1a 0.986 | Escherichia coli IAI1 0.941 | Eubacterium rectale 0.794 | [3] 0.987 | Lactobacillus gasseri 1.01 | Lactobacillus paracasei 0.966 | Odoribacter splanchnicus 0.988 | [4] 0.963 | Parabacteroides merdae 0.925

Cc1ccc(NC(=O)N(C)C)cc1Cl
inactive: Akkermansia muciniphila 0.946 | Bacteroides caccae 1.04 | Bacteroides clarus 0.989 | Bacteroides dorei 1.01 | Bacteroides stercoris 0.954 | [1] 1 | Bacteroides uniformis 0.976 | [2] 0.827 | Clostridium difficile 1.01 | Collinsella aerofaciens 0.989 | Coprococcus comes 0.996 | Escherichia coli ED1a 0.985 | Escherichia coli IAI1 0.982 | Eubacterium rectale 0.965 | [3] 0.916 | Lactobacillus gasseri 1.12 | Lactobacillus paracasei 0.954 | Odoribacter splanchnicus 1.02 | [4] 1.05 | Parabacteroides merdae 0.972

Oc1cccc2cccnc12
inactive: Akkermansia muciniphila 0.981 | Bacteroides caccae 0.994 | Bacteroides clarus 1.01 | Bacteroides dorei 0.993 | Bacteroides stercoris 1.12 | [1] 0.984 | Bacteroides uniformis 0.988 | [2] 1.14 | Clostridium difficile 0.959 | Collinsella aerofaciens 0.963 | Coprococcus comes 0.928 | Escherichia coli ED1a 0.987 | Escherichia coli IAI1 0.982 | Eubacterium rectale 0.904 | [3] 1.04 | Lactobacillus gasseri 1.08 | Lactobacillus paracasei 0.942 | Odoribacter splanchnicus 1.02 | [4] 1 | Parabacteroides merdae 0.993

CC(C)N(C(=O)SCC(Cl)=C(Cl)Cl)C(C)C
inactive: Akkermansia muciniphila 1.26 | Bacteroides caccae 1 | Bacteroides clarus 1.02 | Bacteroides dorei 0.955 | Bacteroides stercoris 0.955 | [1] 0.999 | Bacteroides uniformis 0.989 | [2] 1.01 | Clostridium difficile 0.994 | Collinsella aerofaciens 0.953 | Coprococcus comes 0.981 | Escherichia coli ED1a 0.977 | Escherichia coli IAI1 0.977 | Eubacterium rectale 1.08 | [3] 1.01 | Lactobacillus gasseri 0.948 | Lactobacillus paracasei 1 | Odoribacter splanchnicus 0.944 | [4] 0.872 | Parabacteroides merdae 0.947

C=CCC1=C(C)C(OC(=O)C2C(C=C(C)C)C2(C)C)CC1=O (stereo not given)
inactive: Akkermansia muciniphila 1.05 | Bacteroides caccae 0.994 | Bacteroides clarus 1 | Bacteroides dorei 0.97 | Bacteroides stercoris 0.832 | [1] 0.968 | Bacteroides uniformis 0.98 | [2] 0.963 | Clostridium difficile 1 | Collinsella aerofaciens 0.957 | Coprococcus comes 0.986 | Escherichia coli ED1a 1.01 | Escherichia coli IAI1 1 | Eubacterium rectale 0.927 | [3] 0.946 | Lactobacillus gasseri 0.868 | Lactobacillus paracasei 0.949 | Odoribacter splanchnicus 0.996 | [4] 0.846 | Parabacteroides merdae 0.96

CC(C)C(C(=O)OC(C#N)c1cccc(Oc2ccccc2)c1)c1ccc(Cl)cc1 (stereo not given)
inactive: Akkermansia muciniphila 0.88 | Bacteroides caccae 0.977 | Bacteroides clarus 1 | Bacteroides dorei 0.935 | Bacteroides stercoris 1.1 | [1] 1.02 | Bacteroides uniformis 0.986 | [2] 0.765 | Clostridium difficile 1.01 | Collinsella aerofaciens 0.903 | Coprococcus comes 1 | Escherichia coli ED1a 1.01 | Escherichia coli IAI1 0.963 | Eubacterium rectale 0.901 | [3] 1.02 | Lactobacillus gasseri 0.9 | Lactobacillus paracasei 1.11 | Odoribacter splanchnicus 0.893 | [4] 1.01 | Parabacteroides merdae 0.974

CC(C)N1C(=O)N(c2ccccc2)CSC1=NC(C)(C)C
inactive: Akkermansia muciniphila 0.893 | Bacteroides caccae 0.957 | Bacteroides clarus 0.902 | Bacteroides dorei 0.946 | Bacteroides stercoris 0.977 | [1] 0.927 | Bacteroides uniformis 0.981 | [2] 0.99 | Clostridium difficile 1.02 | Collinsella aerofaciens 0.971 | Coprococcus comes 0.943 | Escherichia coli ED1a 0.967 | Escherichia coli IAI1 1.02 | Eubacterium rectale 0.956 | [3] 0.966 | Lactobacillus gasseri 0.963 | Lactobacillus paracasei 1.03 | Odoribacter splanchnicus 1.02 | [4] 0.946 | Parabacteroides merdae 0.997

CCC1COC(Cn2cncn2)(c2ccc(Cl)cc2Cl)O1 (stereo not given)
inactive: Akkermansia muciniphila 0.893 | Bacteroides caccae 0.992 | Bacteroides clarus 0.935 | Bacteroides dorei 0.976 | Bacteroides stercoris 0.938 | [1] 0.982 | Bacteroides uniformis 0.956 | [2] 0.976 | Clostridium difficile 0.994 | Collinsella aerofaciens 0.94 | Coprococcus comes 0.982 | Escherichia coli ED1a 0.988 | Escherichia coli IAI1 0.96 | Eubacterium rectale 0.755 | [3] 0.917 | Lactobacillus gasseri 1.1 | Lactobacillus paracasei 0.92 | Odoribacter splanchnicus 0.983 | [4] 1 | Parabacteroides merdae 0.948

COP(=S)(OC)Oc1cc(Cl)c(I)cc1Cl
inactive: Akkermansia muciniphila 1.09 | Bacteroides caccae 0.999 | Bacteroides clarus 0.959 | Bacteroides dorei 0.985 | Bacteroides stercoris 1.04 | [1] 0.964 | Bacteroides uniformis 0.954 | [2] 0.918 | Clostridium difficile 0.937 | Collinsella aerofaciens 0.941 | Coprococcus comes 1.01 | Escherichia coli ED1a 1.02 | Escherichia coli IAI1 0.985 | Eubacterium rectale 1.01 | [3] 1.08 | Lactobacillus gasseri 0.872 | Lactobacillus paracasei 1 | Odoribacter splanchnicus 0.962 | Parabacteroides merdae 0.964
active: [4] 0.707

CCOc1cc(OP(=S)(OC)OC)nc(CC)n1
inactive: Akkermansia muciniphila 0.924 | Bacteroides caccae 1.03 | Bacteroides clarus 1 | Bacteroides dorei 1.01 | Bacteroides stercoris 1.13 | [1] 0.994 | Bacteroides uniformis 0.996 | [2] 1.01 | Clostridium difficile 0.997 | Collinsella aerofaciens 1.03 | Coprococcus comes 0.984 | Escherichia coli ED1a 1 | Escherichia coli IAI1 1.01 | Eubacterium rectale 1.04 | [3] 1.04 | Lactobacillus gasseri 0.996 | Lactobacillus paracasei 1.05 | Odoribacter splanchnicus 0.987 | [4] 0.951 | Parabacteroides merdae 0.979

O=c1[nH]c(Cl)c(Cl)cc1Cl
inactive: Akkermansia muciniphila 0.98 | Bacteroides caccae 1.04 | Bacteroides clarus 0.967 | Bacteroides dorei 0.991 | Bacteroides stercoris 1.05 | [1] 1.11 | Bacteroides uniformis 0.978 | [2] 0.981 | Clostridium difficile 0.95 | Collinsella aerofaciens 1.01 | Coprococcus comes 0.998 | Escherichia coli ED1a 0.952 | Escherichia coli IAI1 0.983 | Eubacterium rectale 0.991 | [3] 1.04 | Lactobacillus gasseri 0.928 | Lactobacillus paracasei 0.984 | Odoribacter splanchnicus 0.942 | [4] 0.921 | Parabacteroides merdae 1.01

CCC(=O)Nc1ccc(Cl)c(Cl)c1
inactive: Akkermansia muciniphila 0.797 | Bacteroides caccae 1 | Bacteroides clarus 0.978 | Bacteroides dorei 1.03 | Bacteroides stercoris 0.972 | [1] 0.988 | Bacteroides uniformis 0.969 | [2] 0.837 | Clostridium difficile 1.03 | Collinsella aerofaciens 0.999 | Coprococcus comes 1 | Escherichia coli ED1a 0.943 | Escherichia coli IAI1 0.99 | Eubacterium rectale 0.992 | [3] 0.87 | Lactobacillus gasseri 0.979 | Lactobacillus paracasei 0.922 | Odoribacter splanchnicus 0.943 | [4] 0.994 | Parabacteroides merdae 0.995
